The text below walks through data of PubChem BioAssay AID1778 (Sanford-Burnham Center for Chemical Genomics, 2009).

Each structure is given as a SMILES string. The whole screen tested about 290,000 compounds, of which about 260 (0.09%) were called active. The sample holds actives, similar compounds and a random draw of the others, so the mix is not that of the screen. Rule as the data show it: active = inhibition above about 50%; inactive = the rest. Potency and affinity values are given separately.

For the assay, the target named is Kappa-type opioid receptor (Homo sapiens) (UniProt P41145). Put plainly: kappa opioid receptor blockers – cell-based, luminescence, uHTS (AID 1778). Particulars: KOR beta-arrestin recruitment, antagonist mode, stronger effect = higher value; at 10 µM unless noted. In general terms: Activated receptors often draw arrestin, which recruitment assays turn into a signal.
Sequence of Kappa-type opioid receptor (Homo sapiens) (P41145 whole entry, looked up): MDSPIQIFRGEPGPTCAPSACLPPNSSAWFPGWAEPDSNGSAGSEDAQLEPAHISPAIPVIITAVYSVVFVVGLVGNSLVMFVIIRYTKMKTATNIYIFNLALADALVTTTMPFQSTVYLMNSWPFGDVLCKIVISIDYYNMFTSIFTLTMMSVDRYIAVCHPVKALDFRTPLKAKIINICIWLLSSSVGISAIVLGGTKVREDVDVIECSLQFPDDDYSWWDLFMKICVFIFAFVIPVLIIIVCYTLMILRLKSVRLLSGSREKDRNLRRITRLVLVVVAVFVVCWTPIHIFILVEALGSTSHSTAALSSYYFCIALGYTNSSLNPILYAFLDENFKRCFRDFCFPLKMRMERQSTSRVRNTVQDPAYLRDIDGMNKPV
On to `CC(CCc1ccccc1)NC(=O)c1cccc(F)c1` (centres undefined), for which the inhibition is -19.3% [at 20 µM] (inactive). As for `CN(CC(=O)Nc1cccnc1)S(=O)(=O)c1cc(Cl)ccc1Cl`, the inhibition was 4.2% (inactive). The value for `Oc1c(CN2CCc3ccccc3C2)cc(Cl)c2cccnc12` was -4% (inactive); that for `CCS(=O)(=O)c1ccc(OC)c(N=Nc2ccc(O)c3ncccc23)c1` was 1.8% (inactive); that for `CCCCC(CC)C(=O)NCc1ccc(F)cc1` (centres undefined) was 8% (inactive). On to `N#Cc1ccc(CN2CCN(C(=O)c3ccccc3)CC2)c(Cl)c1`, for which the inhibition was -1.5% (inactive). Consider `Cc1ccc(C)n1-n1c(C)nc2scc(-c3ccccc3)c2c1=O`, for which the inhibition was -3.4% (inactive). The value for `CCOC(=O)/C(C#N)=C\c1ccco1` was -16.4% (inactive). With `Cc1c(Cl)cccc1NC(=S)N1CCCN(Cc2ccccc2F)C1`, the inhibition is -15.1% (inactive). For the compound `O=[N+]([O-])c1cc(Cl)c2cccnc2c1O`, the inhibition is 1.5% [at 20 µM] (inactive). Consider `O=C(/C=C/c1cccnc1)/C=C/c1cccnc1`, for which the inhibition is 57.9% (active). Consider `O=C(OCCCOc1ccc(F)cc1)c1ccc(O)cc1O`, for which the inhibition was -20.5% (inactive).

Take `Cc1cc2nnc(SCC(=O)Nc3cc(S(=O)(=O)N4CCOCC4)ccc3Cl)n2c2ccccc12`: the inhibition is -21.8% (inactive).

For `CC(=O)c1sc(-c2ccccc2)cc1N`, the inhibition is 4.5% (inactive).

For `CSc1oc(-c2ccccc2)nc1S(=O)(=O)c1ccc(F)cc1`, the inhibition was -25.9% (inactive). Regarding `CCCNS(=O)(=O)c1ccc(OCC(=O)N2CCCC2)cc1`, the inhibition is -18.5% [at 20 µM] (inactive). On to `NNC(=O)c1cc(-c2cccs2)nc2ccccc12`, for which the inhibition was 40.8% (inactive). The figure for `O=C1C(Cl)=C(Nc2ccccc2)C(=O)c2ccccc21` is 15.5% (inactive); for `N=C1SC(c2ccccc2)C(=O)N1c1ncc(Cc2ccccc2)s1` (centres undefined) it is 1.3% (inactive). The value for `CCc1nnc(NC(=O)c2ccc3ccccc3n2)s1` was 0.1% (inactive); that for `CCOC(=O)c1cnn(-c2nc3sc4c(c3c(=O)[nH]2)CCCC4)c1N` was 75% (active); that for `CC1=NN(c2ccccc2)C(=O)/C1=C/N(C)C` was 3.4% (inactive). For the compound `CC(C)(C)C1CCc2c(sc(NC(=O)c3cccs3)c2C(N)=O)C1` (centres undefined), the inhibition is -55.5% (inactive).

For the compound `COc1ccc(C)cc1NC(=O)C(Sc1nnc(Nc2cc(C)ccc2OC)s1)c1ccccc1` (centres undefined), the inhibition is -5.6% (inactive). `O=C(/C=C/c1cccc([N+](=O)[O-])c1)c1cccs1`: the inhibition was 14.1% (inactive).

For `Oc1csc(Cc2nc(-c3ccccc3F)cs2)n1`, the inhibition was -33.9% (inactive).

In the case of `COC(=O)CCC(=O)Nc1c(C)n(C)n(-c2ccccc2)c1=O`, the inhibition was 22.3% [at 20 µM] (inactive).

In the case of `CC/C(C)=N/Oc1nc(C)cc(C)n1`, the inhibition is -35.7% (inactive). On to `CCOc1ccc(/C=C2\SC(=S)N(C(C(=O)O)c3ccccc3)C2=O)cc1OC` (centres undefined), for which the inhibition is 9.7% (inactive). `C/C(=N\NC(=O)c1ccc(F)cc1)c1ccccn1`: the inhibition is 86.6% (active). The figure for `Cc1ccc(Cl)cc1NC(=S)Nn1cnnc1` is -13.2% (inactive). For `O=C(Nc1ccc(OC(F)(F)F)cc1)c1ccc2ccccc2n1`, the inhibition is -27.1% (inactive). The figure for `COc1ccc(C(=O)/C=C/C(=O)N(CC(=O)NC2CCCCC2)Cc2cccs2)c(O)c1` is 26.6% (inactive); for `CCOC(=O)c1nn(-c2ccccc2C)c2nc(CC(C)C)c(C#N)c(=O)n12` it is -35.8% (inactive); for `COc1ccccc1-c1ccc(Nc2cccc(C(F)(F)F)c2)nn1` it is -2.2% (inactive).

`CCCCN1C(=O)C2(OCCCO2)c2cccc(C)c21`: the inhibition was -40.4% [at 20 µM] (inactive). On to `CC(C)Cn1c(C(C)NC(=O)Cc2ccccc2)nc2ccccc21` (centres undefined), for which the inhibition was -13.7% (inactive). The value for `N#CCCN(NC1=NS(=O)(=O)c2ccccc21)C(=O)c1ccccc1Br` was 8.1% (inactive); that for `CC(=O)/C(=N\Nc1cccc(Cl)c1)Sc1cccc2cccnc12` was 9.1% (inactive); that for `COc1ccc(C2(NC(C)=O)CCN(C(=O)c3cccs3)CC2)cc1` was -9.8% (inactive). In the case of `COC(=O)CSc1nc2sc3c(c2c(=O)n1-c1ccc(OC)cc1)CCN(C)C3`, the inhibition is -14.3% (inactive). On to `C/C(=N\NC(=O)c1cc(Br)ccc1O)c1cccs1`, for which the inhibition was -5.5% (inactive). The value for `O=C(CNC(=O)c1ccco1)OCC(=O)c1ccc(Br)cc1` was -35% (inactive). `O=C(NCCc1ccccc1)C1CC(=O)N(C2CCCC2)C1` (centres undefined): the inhibition is -27.2% (inactive). In the case of `COC(=O)c1cccc(-n2c(=O)n(Cc3ccccc3)c(=O)c3[nH]cnc32)c1C`, the inhibition is 23.8% (inactive).

With `CCOc1cc(CNC2CCCC2)cc(Cl)c1OCc1ccc(F)cc1`, the inhibition is -17.1% (inactive). On to `N#Cc1c(C(F)(F)F)cc(-c2ccc(Cl)c(Cl)c2)nc1SCCN1CCOCC1`, for which the inhibition was -29.4% (inactive). Turning to `CC(C)NC(=S)n1cc(C(=O)c2cc(Cl)cc(Cl)c2O)cn1`, the inhibition is -10% (inactive).

For `O=C(O)c1ccc(N/N=C/c2cccc3nccnc23)cc1`, the inhibition is 14.2% (inactive). As for `Cc1c(C(C)(C)C)s/c(=N/S(=O)(=O)c2ccccc2)n1C`, the inhibition was 1.7% (inactive). Regarding `CN1C(=CC=C2C=C(I)C(=O)C(I)=C2)C(C)(C)c2ccccc21`, the inhibition was 68.2% (active). The figure for `O=[N+]([O-])c1c(NCCCO)cc(Sc2nc3ccccc3s2)c2nonc12` is 42.1% (inactive). As to `C/C(=N\Nc1nc2ccccc2[nH]1)c1ccc(Cl)s1`, the inhibition is 20.9% (inactive). Turning to `O=C(N/N=C/c1cc2cc3c(cc2nc1Cl)OCO3)c1ccncc1`, the inhibition was -14.5% (inactive).

In general, inhibition refers to the drop in the measured response relative to a control, in per cent.
